# Experimental data as given in article PMC10726135, “HNF4α isoforms regulate the circadian balance between carbohydrate and lipid metabolism in the liver”.
# In all, about 18,000 sequences were measured (“log2 normalized intensity”: median about 0.39, highest 2% from about 6.6 on). This excerpt belongs to a sample that is enriched for the highest values.
# Molecular target: T1, HNF4alpha2 (COS-7 nuclear extract) (Homo sapiens, UniProt P41235 1-474)
# T1 sequence: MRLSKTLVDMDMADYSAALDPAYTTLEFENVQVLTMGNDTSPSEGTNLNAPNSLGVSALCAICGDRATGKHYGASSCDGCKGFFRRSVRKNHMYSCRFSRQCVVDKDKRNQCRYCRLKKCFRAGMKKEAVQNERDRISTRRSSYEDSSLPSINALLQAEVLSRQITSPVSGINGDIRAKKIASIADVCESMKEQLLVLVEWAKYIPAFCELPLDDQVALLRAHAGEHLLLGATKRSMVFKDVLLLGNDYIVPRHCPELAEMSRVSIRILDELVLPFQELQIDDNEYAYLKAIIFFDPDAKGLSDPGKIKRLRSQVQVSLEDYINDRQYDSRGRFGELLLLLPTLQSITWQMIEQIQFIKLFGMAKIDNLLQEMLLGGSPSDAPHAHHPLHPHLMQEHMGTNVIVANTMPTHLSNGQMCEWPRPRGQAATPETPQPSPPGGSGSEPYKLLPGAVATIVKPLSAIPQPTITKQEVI
# Experiment: protein-binding microarray; COS-7 nuclear extract on double-stranded Agilent 4x180k PBM; binding buffer, salt, pH and temperature not given in the material; high values mean tight binding
# Conditions: chain copies: 2; label: 3' end of strand 1 on the slide; dsDNA, one strand shown
# In short: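 A custom Agilent SurePrint G3 4x180k array, spotted in quadruplicate with ~44,000 test sequences as ~60-nt oligonucleotides made double-stranded, was incubated with nuclear extracts. The extracts came from COS-7 cells transiently transfected by CaPO4 with a human HNF4α isoform expression vector. Bound HNF4α was imaged on an Agilent G2565CA scanner at 2-µm resolution, and the binding signal was taken as Agilent software's background-corrected, normalized gProcessedSignal.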
row,Sequence,binding signal
1,TGGGCCCCACAGTGCATCTGATAAGGTTGTGCCTAGGGAGATTAGAGTATCGGTCGA,0.921 log2 normalized intensity
2,CACACACACACAGCATTCCATTCATTTTAGGCCTAGGGAGATTAGAGTATCGGTCGA,-0.727 log2 normalized intensity
3,CTCCCTTTGATGCGGTCAGAGTTCATTTGGGCCTAGGGAGATTAGAGTATCGGTCGA,3.48 log2 normalized intensity
4,CTGCTTGATAGCCATCTGGTGGACTTTGCTGCCTAGGGAGATTAGAGTATCGGTCGA,5.26 log2 normalized intensity
5,CCTCTGCATTTGCTCCCTGACTTGGTTTACGCCTAGGGAGATTAGAGTATCGGTCGA,1.67 log2 normalized intensity
6,GGCCCAGAGCACAACCTTTGGCCGTGCATGGCCTAGGGAGATTAGAGTATCGGTCGA,2.45 log2 normalized intensity
7,AAACAATGACCTCTGCACCCTTCCCTGAGTGCCTAGGGAGATTAGAGTATCGGTCGA,3.51 log2 normalized intensity
8,CTGTTGGTGACTGACCCTGATCCCTCCCTGGCCTAGGGAGATTAGAGTATCGGTCGA,3.18 log2 normalized intensity
9,GTCCACACATTCCTAGACCTTTGACCTTTAGCCTAGGGAGATTAGAGTATCGGTCGA,8.13 log2 normalized intensity
10,CCTAAGCCTTATTATCTGCTTTTATGACCTGCCTAGGGAGATTAGAGTATCGGTCGA,3.06 log2 normalized intensity
11,CTCATTCTTGGAATGCATTGCAAGTCGTATGCCTAGGGAGATTAGAGTATCGGTCGA,1.17 log2 normalized intensity
12,TCCCTTTGATATTTATCAAGATGAACTTTGGCCTAGGGAGATTAGAGTATCGGTCGA,4.93 log2 normalized intensity
13,ACAAATGAGGGGACAAAGTTCGTGGAAAGTGCCTAGGGAGATTAGAGTATCGGTCGA,2.91 log2 normalized intensity
14,GGGCCATGACCTTTACCCCCATTTGGTAATGCCTAGGGAGATTAGAGTATCGGTCGA,6.29 log2 normalized intensity
15,CATGTGGGTCCAAAGAACATTGCATTCCTTGCCTAGGGAGATTAGAGTATCGGTCGA,1.55 log2 normalized intensity
16,ATGCTGGTCTCCTTGCCCCACCCCCCACCCGCCTAGGGAGATTAGAGTATCGGTCGA,7.6 log2 normalized intensity
17,ATCAGTGTACCTGTCCCTACTCAATTATCAGCCTAGGGAGATTAGAGTATCGGTCGA,-0.287 log2 normalized intensity
18,GTCTAGATGCTGGGCAGCTTGTGTGCGTTTGCCTAGGGAGATTAGAGTATCGGTCGA,1.56 log2 normalized intensity
19,ATGCCCCATGGTAAGAACTACAGTTGACCTGCCTAGGGAGATTAGAGTATCGGTCGA,4.18 log2 normalized intensity
20,TTCCAGAGCCTTCAAAGGAAAGCAGGTGTTGCCTAGGGAGATTAGAGTATCGGTCGA,0.55 log2 normalized intensity
21,CCAAAGTCCTTCCCAAGTCCTGCATGTGTTGCCTAGGGAGATTAGAGTATCGGTCGA,1.84 log2 normalized intensity
22,GTATTAACATGTAAATATGACCTTTGCTTTGCCTAGGGAGATTAGAGTATCGGTCGA,6.44 log2 normalized intensity

row,Sequence,binding signal
1,GCCCCAGCTCGCTCAGCTGGTTGCCCCTTTGCCTAGGGAGATTAGAGTATCGGTCGA,4.14 log2 normalized intensity
2,GAGATGAGGCTCAGACCTGACCTTTGGATTGCCTAGGGAGATTAGAGTATCGGTCGA,7.99 log2 normalized intensity
3,AGGGTGACCCCTGTGGTACAGGCAGTGACTGCCTAGGGAGATTAGAGTATCGGTCGA,1.48 log2 normalized intensity
4,AAGGCTTTGAAGTCTGGTGGCAAGTACCCTGCCTAGGGAGATTAGAGTATCGGTCGA,-0.842 log2 normalized intensity
5,CAACTGGTATGTTAGATTAGTGTGCAGCTTGCCTAGGGAGATTAGAGTATCGGTCGA,0.891 log2 normalized intensity
6,GCTTCTCTTGGACCTCAATGTGCTCATCCAGCCTAGGGAGATTAGAGTATCGGTCGA,0.722 log2 normalized intensity
7,GACAAAGGTCATTCATGTGCAGGTTGGAATGCCTAGGGAGATTAGAGTATCGGTCGA,2.77 log2 normalized intensity
8,GGTCAGAAAAAGCTGACGCCCCACCCCCTCGCCTAGGGAGATTAGAGTATCGGTCGA,5.94 log2 normalized intensity
9,CATGTTAATTTAAATAACAAGGATAGCGTCGCCTAGGGAGATTAGAGTATCGGTCGA,-0.878 log2 normalized intensity
10,CCTGTACCTAGAATTCTTTCACTCCCTTTTGCCTAGGGAGATTAGAGTATCGGTCGA,1.12 log2 normalized intensity
11,TCTGTTTGATTCCATGCTGATAATGGAATTGCCTAGGGAGATTAGAGTATCGGTCGA,0.756 log2 normalized intensity
12,AAGCCCTTCTTCTGGAGCCTCAGTAAGTTTGCCTAGGGAGATTAGAGTATCGGTCGA,0.629 log2 normalized intensity
13,TGGGTATGTCTGTAGGTAAGCACAAAGTACGCCTAGGGAGATTAGAGTATCGGTCGA,1.92 log2 normalized intensity
14,GCAGTGAGGGTGGGTTCAAAGGTCAGAAAAGCCTAGGGAGATTAGAGTATCGGTCGA,7.95 log2 normalized intensity
15,ACAGAAGAAGGAAAAGGCCTGACCTTTGCCGCCTAGGGAGATTAGAGTATCGGTCGA,4.61 log2 normalized intensity
16,AGGGCAAAGGTCACCAGCTAAGCTGTTACTGCCTAGGGAGATTAGAGTATCGGTCGA,5.12 log2 normalized intensity
17,CGGTCAGCTGCTTGACTTAGTACATGGCCTGCCTAGGGAGATTAGAGTATCGGTCGA,0.557 log2 normalized intensity
18,CAAAACTTTAGGACTTTGAACCTTGGGTCTGCCTAGGGAGATTAGAGTATCGGTCGA,7.13 log2 normalized intensity
19,CGGTGAGGGATTGTTTAGGTACAAAGTCCAGCCTAGGGAGATTAGAGTATCGGTCGA,8.35 log2 normalized intensity
20,TACACCTGGGGGCTTCCCAACTCCATTATCGCCTAGGGAGATTAGAGTATCGGTCGA,-0.261 log2 normalized intensity
21,AAGGTGTATGTGGACTTTCAACTGCAGGGGGCCTAGGGAGATTAGAGTATCGGTCGA,3.47 log2 normalized intensity
22,GAGTTTAGGCATTCTTAGACACAGTCTGAGGCCTAGGGAGATTAGAGTATCGGTCGA,-0.227 log2 normalized intensity

row,Sequence,binding signal
1,GACAGGATATTTTGAGGGCTCAAAGGTTACGCCTAGGGAGATTAGAGTATCGGTCGA,5.37 log2 normalized intensity
2,ACACACACATTGCAGTATGCCCCCCCACCCGCCTAGGGAGATTAGAGTATCGGTCGA,6.13 log2 normalized intensity
3,CCACCCACACTGCAGCAAAACTTTAGGACTGCCTAGGGAGATTAGAGTATCGGTCGA,0.141 log2 normalized intensity
4,CCTTACCTCCATTAACTAACCTTTGAACCAGCCTAGGGAGATTAGAGTATCGGTCGA,6.78 log2 normalized intensity
5,TTGCACTGTGCTTTGTTTACTTAACCTTTGGCCTAGGGAGATTAGAGTATCGGTCGA,4.05 log2 normalized intensity
6,CCATATCACATTTTAAGGTCTGGCATTCTTGCCTAGGGAGATTAGAGTATCGGTCGA,1.37 log2 normalized intensity
7,GGTCTCCTTGCCCCACCCCCCACCCCAGAAGCCTAGGGAGATTAGAGTATCGGTCGA,6.86 log2 normalized intensity
8,ACTTTGGGGAAATGACCTTTGTCCAGCTGTGCCTAGGGAGATTAGAGTATCGGTCGA,6.74 log2 normalized intensity
9,CCCCTCCCTCCGCAACCTTTACTCCTTGTGGCCTAGGGAGATTAGAGTATCGGTCGA,3.68 log2 normalized intensity
10,CCTTTGGACTGTGACCCCACCTCTCAGACAGCCTAGGGAGATTAGAGTATCGGTCGA,4.83 log2 normalized intensity
11,AACTACAGTTGACCTTTGAACACCACAAGTGCCTAGGGAGATTAGAGTATCGGTCGA,7.56 log2 normalized intensity
12,CATGTTGAGTGGAATATGAGGTCAGGGTTCGCCTAGGGAGATTAGAGTATCGGTCGA,2.71 log2 normalized intensity
13,GGAAGTCCAGCATTCTTTTCCCCATACCAGGCCTAGGGAGATTAGAGTATCGGTCGA,1.33 log2 normalized intensity
14,TAATCCCTGAGCCTGGACCTTGGAATGTCAGCCTAGGGAGATTAGAGTATCGGTCGA,3.33 log2 normalized intensity
15,GGCGCCGCTCTGAGTGACCTTTCACCCGCGGCCTAGGGAGATTAGAGTATCGGTCGA,6.81 log2 normalized intensity
16,AGGTCGCAAGCACTGGCTCTGGGGTCAAAGGCCTAGGGAGATTAGAGTATCGGTCGA,3.1 log2 normalized intensity
17,CTGGATGACCTTTGTCCTGGCACAACTGGAGCCTAGGGAGATTAGAGTATCGGTCGA,5.84 log2 normalized intensity
18,CTGGACTTTGGCTGCAAAATTTGAACAAAAGCCTAGGGAGATTAGAGTATCGGTCGA,1.55 log2 normalized intensity
19,CTTTGACACAGGCGACCTTCGCTCGGCTCGGCCTAGGGAGATTAGAGTATCGGTCGA,3.46 log2 normalized intensity
20,AGATCTCAGTTGGTCCAAGGTACATGTCTCGCCTAGGGAGATTAGAGTATCGGTCGA,2.34 log2 normalized intensity
21,CCCTTTGCACATGCCCCTCCCAGGGACACAGCCTAGGGAGATTAGAGTATCGGTCGA,3.12 log2 normalized intensity
22,AAGGTCAGGATCTCAGCCGCGCGGCTTCAGGCCTAGGGAGATTAGAGTATCGGTCGA,-0.906 log2 normalized intensity

row,Sequence,binding signal
1,GACATAACACAGGTGACCTTTGCTCCGGTTGCCTAGGGAGATTAGAGTATCGGTCGA,7.4 log2 normalized intensity
2,TATGCTCTCTCTCCACCTGGAGGGACTTTGGCCTAGGGAGATTAGAGTATCGGTCGA,2.59 log2 normalized intensity
3,TTGCCATGACCTTTGAAGCCCAGAACACTCGCCTAGGGAGATTAGAGTATCGGTCGA,3.59 log2 normalized intensity
4,ATCTTCCTCCCCCCTTGGCTACATGTTTGTGCCTAGGGAGATTAGAGTATCGGTCGA,3.7 log2 normalized intensity
5,AGATAGTGACGGAGGTGACCTTTGGTTGTCGCCTAGGGAGATTAGAGTATCGGTCGA,5.52 log2 normalized intensity
6,TCATTGATGAGTGACCTTTGACCTCAGAGAGCCTAGGGAGATTAGAGTATCGGTCGA,9.89 log2 normalized intensity
7,GGTCCTAAGACTAACCTTTGACCATCCACGGCCTAGGGAGATTAGAGTATCGGTCGA,5.96 log2 normalized intensity
8,TTGTGAGTCCAAAGGTCAGCCGGGGAAGGTGCCTAGGGAGATTAGAGTATCGGTCGA,6.71 log2 normalized intensity
9,CCTTTGGTCTAAACCTACTTAGATCAAGATGCCTAGGGAGATTAGAGTATCGGTCGA,-0.394 log2 normalized intensity
10,CAGTGGTAATGGAGCTGAAACTATAAACTTGCCTAGGGAGATTAGAGTATCGGTCGA,-0.653 log2 normalized intensity
11,GCCAACAACTAGGGCAAAGGTTAGCTTGGAGCCTAGGGAGATTAGAGTATCGGTCGA,4.27 log2 normalized intensity
12,CATCCTCATTGCCTCTGGGCTTTGATGGACGCCTAGGGAGATTAGAGTATCGGTCGA,1.64 log2 normalized intensity
13,TTCCTGCATTAACATCAACATGGACTTTGAGCCTAGGGAGATTAGAGTATCGGTCGA,8.62 log2 normalized intensity
14,GCCTGTCAGGCCCAGAAACACTGAACCTTGGCCTAGGGAGATTAGAGTATCGGTCGA,1.63 log2 normalized intensity
15,CAATAAGCAATACATTGAACTTTGAACACCGCCTAGGGAGATTAGAGTATCGGTCGA,6.91 log2 normalized intensity
16,AGGCTGTCAGAGTGCTGCATGCAAAAAGGCGCCTAGGGAGATTAGAGTATCGGTCGA,-0.743 log2 normalized intensity
17,AAACCCAAGATTTGGTGTTACCTTTGGACTGCCTAGGGAGATTAGAGTATCGGTCGA,5.71 log2 normalized intensity
18,CTTTTGGTATGCAAGGCATGGTGCTTCGCAGCCTAGGGAGATTAGAGTATCGGTCGA,1.26 log2 normalized intensity
19,AGACATCGACCTTTGTGGGCTTCAGACATTGCCTAGGGAGATTAGAGTATCGGTCGA,1.71 log2 normalized intensity
